Source: publication PMC7862700, “An all-to-all approach to the identification of sequence-specific readers for epigenetic DNA modifications on cytosine”

Experiments:
Experiment in all cases: DAPPL (digital affinity profiling via proximity ligation, sequencing); 10 mM Tris-HCl pH 7.5, 50 mM NaCl, 1 mM DTT, 4% glycerol, room temperature, 30 min; GST-TFs on glutathione beads, 16-mer random dsDNA library, 0.1% formaldehyde crosslink after washing; high values mean tight binding
FLI1 = molecular target: T1, FLI1 (Homo sapiens, UniProt Q01543 1-452); settings: protein: recombinant; tags: N-terminal GST; dsDNA, one strand shown
T1 sequence: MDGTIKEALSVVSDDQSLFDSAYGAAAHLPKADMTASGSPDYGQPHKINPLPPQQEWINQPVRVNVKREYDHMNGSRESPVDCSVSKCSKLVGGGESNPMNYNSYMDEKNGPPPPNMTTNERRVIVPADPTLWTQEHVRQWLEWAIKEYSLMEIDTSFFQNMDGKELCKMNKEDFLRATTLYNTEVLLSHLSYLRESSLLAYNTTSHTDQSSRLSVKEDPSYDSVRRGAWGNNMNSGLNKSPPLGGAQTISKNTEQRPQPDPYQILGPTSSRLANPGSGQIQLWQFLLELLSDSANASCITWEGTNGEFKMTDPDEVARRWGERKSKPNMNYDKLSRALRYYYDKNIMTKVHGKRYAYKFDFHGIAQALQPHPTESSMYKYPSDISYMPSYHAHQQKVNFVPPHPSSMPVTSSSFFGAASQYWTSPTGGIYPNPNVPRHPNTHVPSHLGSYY
Procedure, shortened: (§1)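 Yeast served to express human transcription factors as GST fusions, which were then captured on glutathione beads and labelled with DNA barcodes. Pooled with a tag-only sample, they were incubated with 200 nmole of a 16-mer random double-stranded DNA library for 30 min at room temperature in Tris/NaCl/DTT/glycerol buffer, washed, crosslinked with 0.1% formaldehyde, ligated by proximity, amplified by PCR and sequenced. Dividing each hexamer's read frequency for a factor by its frequency for the tag-only sample gives the binding signal.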

ELK1 = molecular target: T2, ELK1 (Homo sapiens, UniProt P19419 1-428); settings: protein: recombinant; tags: N-terminal GST; dsDNA, one strand shown
T2 sequence: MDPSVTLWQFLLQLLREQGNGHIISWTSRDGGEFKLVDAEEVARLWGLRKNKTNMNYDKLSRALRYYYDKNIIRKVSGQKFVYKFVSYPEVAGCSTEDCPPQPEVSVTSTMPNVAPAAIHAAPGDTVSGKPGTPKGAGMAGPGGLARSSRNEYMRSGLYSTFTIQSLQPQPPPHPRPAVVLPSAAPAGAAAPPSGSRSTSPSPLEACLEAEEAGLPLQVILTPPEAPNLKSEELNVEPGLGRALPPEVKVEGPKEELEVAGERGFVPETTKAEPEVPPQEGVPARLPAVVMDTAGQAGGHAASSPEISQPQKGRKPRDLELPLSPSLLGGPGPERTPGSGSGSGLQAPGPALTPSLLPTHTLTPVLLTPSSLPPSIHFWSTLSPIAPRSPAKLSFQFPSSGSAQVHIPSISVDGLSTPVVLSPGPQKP
Procedure, shortened: as §1

GABPA = molecular target: T3, GABPA (Homo sapiens, UniProt Q06546 1-454); settings: protein: recombinant; tags: N-terminal GST; dsDNA, one strand shown
T3 sequence: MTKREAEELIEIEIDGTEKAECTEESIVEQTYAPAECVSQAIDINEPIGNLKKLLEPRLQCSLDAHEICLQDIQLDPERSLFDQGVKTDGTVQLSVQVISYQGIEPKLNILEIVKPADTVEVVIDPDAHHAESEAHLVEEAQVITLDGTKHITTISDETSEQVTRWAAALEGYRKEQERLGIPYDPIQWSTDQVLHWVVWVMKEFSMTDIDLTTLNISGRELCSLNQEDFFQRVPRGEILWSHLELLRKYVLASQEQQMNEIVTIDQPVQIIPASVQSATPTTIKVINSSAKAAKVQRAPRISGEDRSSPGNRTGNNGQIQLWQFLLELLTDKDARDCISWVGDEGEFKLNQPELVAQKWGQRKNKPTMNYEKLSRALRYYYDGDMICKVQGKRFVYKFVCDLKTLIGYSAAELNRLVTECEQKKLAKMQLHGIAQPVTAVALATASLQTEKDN
Procedure, shortened: as §1

ERG = molecular target: T4, ERG (Homo sapiens, UniProt P11308 1-479); settings: protein: recombinant; tags: N-terminal GST; dsDNA, one strand shown
T4 sequence: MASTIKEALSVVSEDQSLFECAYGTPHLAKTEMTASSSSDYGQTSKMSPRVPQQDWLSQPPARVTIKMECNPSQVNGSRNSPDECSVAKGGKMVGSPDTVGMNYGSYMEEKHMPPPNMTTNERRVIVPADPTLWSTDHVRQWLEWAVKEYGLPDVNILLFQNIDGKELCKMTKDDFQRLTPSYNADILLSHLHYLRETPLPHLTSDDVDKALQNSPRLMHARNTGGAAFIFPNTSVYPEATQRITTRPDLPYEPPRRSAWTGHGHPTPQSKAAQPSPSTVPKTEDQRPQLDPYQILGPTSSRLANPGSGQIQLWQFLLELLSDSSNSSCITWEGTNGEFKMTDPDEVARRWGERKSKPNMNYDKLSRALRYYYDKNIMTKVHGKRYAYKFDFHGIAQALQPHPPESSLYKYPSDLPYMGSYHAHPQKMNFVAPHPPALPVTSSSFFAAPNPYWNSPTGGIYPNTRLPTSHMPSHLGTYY
Procedure, shortened: as §1

ELF1 = ELF1 (Homo sapiens, UniProt P32519 1-619); settings: protein: recombinant; tags: N-terminal GST; dsDNA, one strand shown
Chain of ELF1 (P32519 whole entry): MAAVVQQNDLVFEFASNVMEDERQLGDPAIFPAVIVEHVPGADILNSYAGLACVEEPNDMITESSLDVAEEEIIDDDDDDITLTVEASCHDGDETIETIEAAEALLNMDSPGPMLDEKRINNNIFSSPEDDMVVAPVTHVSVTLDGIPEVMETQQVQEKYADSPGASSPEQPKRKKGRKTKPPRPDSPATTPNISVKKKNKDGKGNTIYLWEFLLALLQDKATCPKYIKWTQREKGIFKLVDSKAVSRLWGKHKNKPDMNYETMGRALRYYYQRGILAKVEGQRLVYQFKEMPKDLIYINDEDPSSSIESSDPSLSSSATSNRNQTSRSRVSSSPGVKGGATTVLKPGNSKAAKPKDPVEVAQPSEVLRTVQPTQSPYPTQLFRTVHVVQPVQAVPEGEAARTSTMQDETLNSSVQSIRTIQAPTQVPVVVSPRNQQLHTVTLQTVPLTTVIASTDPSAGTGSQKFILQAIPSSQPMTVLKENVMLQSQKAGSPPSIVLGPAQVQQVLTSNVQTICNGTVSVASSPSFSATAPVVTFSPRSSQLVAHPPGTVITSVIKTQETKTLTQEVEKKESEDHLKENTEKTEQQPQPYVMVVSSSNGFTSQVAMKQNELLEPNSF
Procedure, shortened: as §1

EHF = molecular target: T5, EHF (Homo sapiens, UniProt Q9NZC4 1-300); settings: protein: recombinant; tags: N-terminal GST; dsDNA, one strand shown
T5 sequence: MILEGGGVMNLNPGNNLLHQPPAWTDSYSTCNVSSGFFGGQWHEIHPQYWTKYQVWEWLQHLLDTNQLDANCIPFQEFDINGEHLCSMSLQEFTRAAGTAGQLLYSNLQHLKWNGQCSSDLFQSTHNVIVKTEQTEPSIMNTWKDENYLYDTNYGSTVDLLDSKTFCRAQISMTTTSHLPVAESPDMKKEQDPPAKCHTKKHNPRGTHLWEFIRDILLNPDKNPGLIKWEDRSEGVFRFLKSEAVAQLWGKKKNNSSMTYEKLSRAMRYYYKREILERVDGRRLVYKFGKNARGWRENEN
Procedure, shortened: as §1

SPI1 = SPI1 (Homo sapiens, UniProt P17947 1-270); settings: protein: recombinant; tags: N-terminal GST; dsDNA, one strand shown
Procedure, shortened: as §1

SPIB = SPIB (Homo sapiens, UniProt Q01892 1-262); settings: protein: recombinant; tags: N-terminal GST; dsDNA, one strand shown
Chain of SPIB (Q01892 whole entry): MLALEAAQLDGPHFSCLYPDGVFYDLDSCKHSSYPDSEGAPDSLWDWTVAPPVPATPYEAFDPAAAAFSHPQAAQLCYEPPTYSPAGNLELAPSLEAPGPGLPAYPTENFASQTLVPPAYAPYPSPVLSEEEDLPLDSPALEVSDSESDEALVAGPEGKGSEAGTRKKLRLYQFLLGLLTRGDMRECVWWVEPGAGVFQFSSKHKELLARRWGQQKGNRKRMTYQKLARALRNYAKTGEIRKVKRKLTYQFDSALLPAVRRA
Procedure, shortened: as §1

ELK3 = molecular target: T6, ELK3 (Homo sapiens, UniProt P41970 1-407); settings: protein: recombinant; tags: N-terminal GST; dsDNA, one strand shown
T6 sequence: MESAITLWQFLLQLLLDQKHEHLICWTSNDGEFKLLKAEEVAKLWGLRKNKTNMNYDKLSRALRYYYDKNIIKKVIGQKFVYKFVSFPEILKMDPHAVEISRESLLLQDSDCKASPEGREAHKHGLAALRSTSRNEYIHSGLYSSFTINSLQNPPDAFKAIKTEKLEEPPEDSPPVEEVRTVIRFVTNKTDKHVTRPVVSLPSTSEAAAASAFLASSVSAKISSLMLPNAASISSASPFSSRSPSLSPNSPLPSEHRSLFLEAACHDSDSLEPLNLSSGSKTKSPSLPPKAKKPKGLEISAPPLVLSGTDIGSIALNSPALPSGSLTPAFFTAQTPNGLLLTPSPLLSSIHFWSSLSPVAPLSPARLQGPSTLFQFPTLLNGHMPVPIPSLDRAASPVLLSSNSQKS
Procedure, shortened: as §1

FEV = molecular target: T7, FEV (Homo sapiens, UniProt Q99581 1-238); settings: protein: recombinant; tags: N-terminal GST; dsDNA, one strand shown
T7 sequence: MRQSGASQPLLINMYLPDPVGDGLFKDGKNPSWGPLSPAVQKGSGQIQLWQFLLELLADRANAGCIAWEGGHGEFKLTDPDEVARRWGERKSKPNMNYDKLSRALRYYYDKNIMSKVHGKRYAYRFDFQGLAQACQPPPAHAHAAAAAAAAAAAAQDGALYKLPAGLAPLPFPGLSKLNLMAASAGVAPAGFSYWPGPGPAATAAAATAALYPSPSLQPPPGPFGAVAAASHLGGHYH
Procedure, shortened: as §1

ETV5 = ETV5 (Homo sapiens, UniProt P41161 1-510); settings: protein: recombinant; tags: N-terminal GST; dsDNA, one strand shown
Chain of ETV5 (P41161 whole entry): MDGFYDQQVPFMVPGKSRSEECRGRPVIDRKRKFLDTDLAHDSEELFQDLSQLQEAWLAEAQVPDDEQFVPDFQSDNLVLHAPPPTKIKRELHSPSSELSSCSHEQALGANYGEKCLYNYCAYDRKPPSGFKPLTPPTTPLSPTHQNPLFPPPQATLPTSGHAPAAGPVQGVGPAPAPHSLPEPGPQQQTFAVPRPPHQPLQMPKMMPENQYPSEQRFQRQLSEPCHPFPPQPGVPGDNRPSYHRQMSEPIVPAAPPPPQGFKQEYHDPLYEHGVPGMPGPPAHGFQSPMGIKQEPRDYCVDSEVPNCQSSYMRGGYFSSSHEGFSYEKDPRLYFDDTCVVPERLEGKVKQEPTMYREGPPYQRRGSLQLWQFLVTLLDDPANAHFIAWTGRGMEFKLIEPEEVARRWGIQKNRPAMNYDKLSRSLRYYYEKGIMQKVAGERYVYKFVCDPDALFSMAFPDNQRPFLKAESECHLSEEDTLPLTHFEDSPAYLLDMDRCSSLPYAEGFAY
Procedure, shortened: as §1

HSF1 = HSF1 (Homo sapiens, UniProt Q00613 1-529); settings: protein: recombinant; tags: N-terminal GST; chain copies: 3; dsDNA, one strand shown
Chain of HSF1 (Q00613 whole entry): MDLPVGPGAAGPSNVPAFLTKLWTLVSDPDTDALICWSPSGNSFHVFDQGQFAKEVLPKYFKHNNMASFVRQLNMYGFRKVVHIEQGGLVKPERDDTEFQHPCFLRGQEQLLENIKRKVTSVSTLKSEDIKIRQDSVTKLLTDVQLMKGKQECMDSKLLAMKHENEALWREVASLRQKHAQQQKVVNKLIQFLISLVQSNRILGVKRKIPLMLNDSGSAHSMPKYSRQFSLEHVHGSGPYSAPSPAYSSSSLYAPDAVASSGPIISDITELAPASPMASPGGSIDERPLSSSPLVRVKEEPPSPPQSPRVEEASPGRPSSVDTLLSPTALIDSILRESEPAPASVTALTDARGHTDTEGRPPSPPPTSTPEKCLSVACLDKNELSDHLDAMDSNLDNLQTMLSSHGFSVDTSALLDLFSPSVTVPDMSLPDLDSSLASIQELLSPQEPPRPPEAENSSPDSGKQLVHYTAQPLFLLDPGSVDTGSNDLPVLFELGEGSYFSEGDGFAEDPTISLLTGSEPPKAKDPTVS
Procedure, shortened: as §1

SPIC = molecular target: T8, SPIC (Homo sapiens, UniProt Q8N5J4 1-248); settings: protein: recombinant; tags: N-terminal GST; dsDNA, one strand shown
T8 sequence: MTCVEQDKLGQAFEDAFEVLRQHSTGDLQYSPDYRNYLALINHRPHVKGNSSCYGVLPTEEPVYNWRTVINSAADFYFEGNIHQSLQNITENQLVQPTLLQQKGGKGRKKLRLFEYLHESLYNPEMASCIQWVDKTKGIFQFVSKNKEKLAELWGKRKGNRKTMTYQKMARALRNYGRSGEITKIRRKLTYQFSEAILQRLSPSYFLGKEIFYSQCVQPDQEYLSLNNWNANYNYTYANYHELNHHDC
Procedure, shortened: as §1

ELF4 = ELF4 (Homo sapiens, UniProt Q99607 1-663); settings: protein: recombinant; tags: N-terminal GST; dsDNA, one strand shown
Chain of ELF4 (Q99607 whole entry): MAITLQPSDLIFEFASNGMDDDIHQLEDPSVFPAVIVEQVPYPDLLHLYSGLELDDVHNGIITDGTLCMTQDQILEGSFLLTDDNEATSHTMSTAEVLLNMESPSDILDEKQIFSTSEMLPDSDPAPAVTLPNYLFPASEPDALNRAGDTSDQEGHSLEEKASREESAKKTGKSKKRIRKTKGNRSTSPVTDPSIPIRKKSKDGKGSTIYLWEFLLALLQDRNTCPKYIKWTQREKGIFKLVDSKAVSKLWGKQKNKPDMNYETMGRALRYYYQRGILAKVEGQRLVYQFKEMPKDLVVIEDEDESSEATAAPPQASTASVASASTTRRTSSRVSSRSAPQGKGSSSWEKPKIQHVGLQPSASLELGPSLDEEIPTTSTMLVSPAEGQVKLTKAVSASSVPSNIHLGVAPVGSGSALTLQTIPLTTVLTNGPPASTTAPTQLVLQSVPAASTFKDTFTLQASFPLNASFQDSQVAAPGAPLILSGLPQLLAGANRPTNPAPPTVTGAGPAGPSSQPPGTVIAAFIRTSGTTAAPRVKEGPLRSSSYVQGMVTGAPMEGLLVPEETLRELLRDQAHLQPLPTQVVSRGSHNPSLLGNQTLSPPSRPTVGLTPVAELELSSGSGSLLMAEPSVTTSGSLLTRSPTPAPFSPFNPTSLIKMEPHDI
Procedure, shortened: as §1

ELK4 = molecular target: T9, ELK4 (Homo sapiens, UniProt P28324-2 1-405); settings: protein: recombinant; tags: N-terminal GST; dsDNA, one strand shown
T9 sequence: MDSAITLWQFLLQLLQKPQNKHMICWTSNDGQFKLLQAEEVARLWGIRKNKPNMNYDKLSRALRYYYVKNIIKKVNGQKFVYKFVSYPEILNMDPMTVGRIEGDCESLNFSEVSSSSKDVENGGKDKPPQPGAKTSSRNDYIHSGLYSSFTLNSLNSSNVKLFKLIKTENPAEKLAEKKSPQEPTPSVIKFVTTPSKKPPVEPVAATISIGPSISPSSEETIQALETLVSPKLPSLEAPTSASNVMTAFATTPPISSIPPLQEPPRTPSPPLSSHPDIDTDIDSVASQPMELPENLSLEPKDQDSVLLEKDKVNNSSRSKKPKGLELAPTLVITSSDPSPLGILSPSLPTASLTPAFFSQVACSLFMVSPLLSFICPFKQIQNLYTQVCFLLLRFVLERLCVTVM
Procedure, shortened: as §1

ETV2 = molecular target: T10, ETV2 (Homo sapiens, UniProt O00321 1-342); settings: protein: recombinant; tags: N-terminal GST; dsDNA, one strand shown
T10 sequence: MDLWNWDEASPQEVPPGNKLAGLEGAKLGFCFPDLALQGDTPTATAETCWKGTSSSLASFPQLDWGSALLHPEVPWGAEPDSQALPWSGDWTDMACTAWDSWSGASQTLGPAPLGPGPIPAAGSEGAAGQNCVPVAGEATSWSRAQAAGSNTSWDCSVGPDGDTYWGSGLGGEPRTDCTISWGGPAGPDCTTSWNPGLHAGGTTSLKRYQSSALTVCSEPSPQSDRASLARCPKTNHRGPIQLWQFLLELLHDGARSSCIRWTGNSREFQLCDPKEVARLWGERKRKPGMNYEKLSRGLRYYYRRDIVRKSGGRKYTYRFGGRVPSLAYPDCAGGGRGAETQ
Procedure, shortened: as §1

ELF3 = molecular target: T11, ELF3 (Homo sapiens, UniProt P78545 1-371); settings: protein: recombinant; tags: N-terminal GST; dsDNA, one strand shown
T11 sequence: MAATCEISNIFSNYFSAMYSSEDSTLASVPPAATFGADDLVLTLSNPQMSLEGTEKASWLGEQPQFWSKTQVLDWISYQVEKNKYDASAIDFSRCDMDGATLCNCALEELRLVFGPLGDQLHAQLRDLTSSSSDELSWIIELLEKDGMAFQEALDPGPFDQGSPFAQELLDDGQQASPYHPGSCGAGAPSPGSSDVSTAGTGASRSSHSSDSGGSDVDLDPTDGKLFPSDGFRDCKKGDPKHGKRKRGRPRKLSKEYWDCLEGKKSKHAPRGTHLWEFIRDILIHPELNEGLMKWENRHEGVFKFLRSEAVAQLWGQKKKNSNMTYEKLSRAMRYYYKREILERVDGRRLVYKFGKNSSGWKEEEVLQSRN
Procedure, shortened: as §1

CRX = CRX (Homo sapiens, UniProt O43186 1-299); settings: protein: recombinant; tags: N-terminal GST; dsDNA, one strand shown
Chain of CRX (O43186 whole entry): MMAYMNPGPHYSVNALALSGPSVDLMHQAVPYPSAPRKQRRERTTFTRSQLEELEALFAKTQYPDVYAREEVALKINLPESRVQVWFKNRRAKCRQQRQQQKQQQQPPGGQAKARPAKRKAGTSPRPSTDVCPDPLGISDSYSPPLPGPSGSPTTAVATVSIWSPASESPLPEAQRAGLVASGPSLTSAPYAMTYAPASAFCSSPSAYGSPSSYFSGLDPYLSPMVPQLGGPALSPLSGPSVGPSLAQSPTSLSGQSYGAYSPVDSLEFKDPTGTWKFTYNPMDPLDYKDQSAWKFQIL
Procedure, shortened: as §1

ETV1 = ETV1 (Homo sapiens, UniProt P50549 1-477); settings: protein: recombinant; tags: N-terminal GST; dsDNA, one strand shown
Chain of ETV1 (P50549 whole entry): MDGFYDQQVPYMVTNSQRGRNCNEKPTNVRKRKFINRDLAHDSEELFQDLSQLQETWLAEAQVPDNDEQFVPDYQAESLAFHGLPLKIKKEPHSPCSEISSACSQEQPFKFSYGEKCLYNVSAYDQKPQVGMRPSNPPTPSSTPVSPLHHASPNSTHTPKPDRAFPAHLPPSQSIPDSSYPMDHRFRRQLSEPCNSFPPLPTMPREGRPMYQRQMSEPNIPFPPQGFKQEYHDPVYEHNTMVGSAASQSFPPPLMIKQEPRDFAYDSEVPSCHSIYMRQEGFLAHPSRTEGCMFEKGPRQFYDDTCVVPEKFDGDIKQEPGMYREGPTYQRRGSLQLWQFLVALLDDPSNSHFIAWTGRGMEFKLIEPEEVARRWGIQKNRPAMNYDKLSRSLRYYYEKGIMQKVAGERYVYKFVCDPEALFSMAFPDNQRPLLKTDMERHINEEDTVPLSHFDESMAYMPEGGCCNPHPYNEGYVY
Procedure, shortened: as §1

## TCGCTA
FLI1
  binding signal: 1.17 fold enrichment (6-mer frequency, TF over GST control)
ELK1
  binding signal: 1.09 fold enrichment (6-mer frequency, TF over GST control)
GABPA
  binding signal: 1.24 fold enrichment (6-mer frequency, TF over GST control)
ERG
  binding signal: 1.07 fold enrichment (6-mer frequency, TF over GST control)
ELF1
  binding signal: 1.11 fold enrichment (6-mer frequency, TF over GST control)
EHF
  binding signal: 1.02 fold enrichment (6-mer frequency, TF over GST control)
SPI1
  binding signal: 1.04 fold enrichment (6-mer frequency, TF over GST control)
SPIB
  binding signal: 1.05 fold enrichment (6-mer frequency, TF over GST control)
ELK3
  binding signal: 1.23 fold enrichment (6-mer frequency, TF over GST control)
FEV
  binding signal: 1.08 fold enrichment (6-mer frequency, TF over GST control)
ETV5
  binding signal: 1.07 fold enrichment (6-mer frequency, TF over GST control)
HSF1
  binding signal: 1.15 fold enrichment (6-mer frequency, TF over GST control)
SPIC
  binding signal: 1.06 fold enrichment (6-mer frequency, TF over GST control)
ELF4
  binding signal: 1.11 fold enrichment (6-mer frequency, TF over GST control)
ELK4
  binding signal: 1.16 fold enrichment (6-mer frequency, TF over GST control)
ETV2
  binding signal: 1.24 fold enrichment (6-mer frequency, TF over GST control)
ELF3
  binding signal: 1.03 fold enrichment (6-mer frequency, TF over GST control)
CRX
  binding signal: 1.12 fold enrichment (6-mer frequency, TF over GST control)
ETV1
  binding signal: 1.08 fold enrichment (6-mer frequency, TF over GST control)
